In ChEMBL document CHEMBL1961873, “Compounds: GSK PKIS; Assays: Nanosyn kinase panel” (2012):
Values joined by “and” are separate entries in the source; they are usually repeats but may differ in a detail not shown here. Equal values may be shown once.

How the values were obtained:
[1] = target: Tyrosine-protein kinase receptor UFO (Homo sapiens) (UniProt P30530); conditions: at 1 µM
[2] = target: Tyrosine-protein kinase Blk (Homo sapiens) (UniProt P51451); conditions: at 0.1 µM
[3] = target: Tyrosine-protein kinase Blk (Homo sapiens) (UniProt P51451); conditions: at 1 µM
[4] = target: T1, Cytoplasmic tyrosine-protein kinase BMX (Homo sapiens) (UniProt P51813); conditions: at 0.1 µM
T1 sequence (whole entry): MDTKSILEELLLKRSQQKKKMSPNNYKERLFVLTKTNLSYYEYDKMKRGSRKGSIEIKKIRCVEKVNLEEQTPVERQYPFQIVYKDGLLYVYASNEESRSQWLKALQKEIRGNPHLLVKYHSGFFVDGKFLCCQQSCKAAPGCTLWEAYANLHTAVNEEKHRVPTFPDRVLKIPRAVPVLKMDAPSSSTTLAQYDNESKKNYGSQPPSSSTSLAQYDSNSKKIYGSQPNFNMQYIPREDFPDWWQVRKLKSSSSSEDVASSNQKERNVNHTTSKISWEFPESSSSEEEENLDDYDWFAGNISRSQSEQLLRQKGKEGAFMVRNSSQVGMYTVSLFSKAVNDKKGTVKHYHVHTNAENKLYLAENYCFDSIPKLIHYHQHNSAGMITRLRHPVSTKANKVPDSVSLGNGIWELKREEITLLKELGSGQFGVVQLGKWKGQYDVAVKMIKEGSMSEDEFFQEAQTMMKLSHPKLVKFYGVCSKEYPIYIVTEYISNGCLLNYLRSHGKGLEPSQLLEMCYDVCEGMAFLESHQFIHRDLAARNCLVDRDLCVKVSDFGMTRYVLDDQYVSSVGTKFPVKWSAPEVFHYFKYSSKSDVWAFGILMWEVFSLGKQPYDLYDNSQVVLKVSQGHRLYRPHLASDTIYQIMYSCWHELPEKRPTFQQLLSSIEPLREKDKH

[5] = target: T1, Cytoplasmic tyrosine-protein kinase BMX (Homo sapiens); conditions: at 1 µM
[6] = target: Protein-tyrosine kinase 6 (Homo sapiens) (UniProt Q13882); conditions: at 0.1 µM
Protein-tyrosine kinase 6 (Homo sapiens), sequence (Q13882 whole entry, looked up): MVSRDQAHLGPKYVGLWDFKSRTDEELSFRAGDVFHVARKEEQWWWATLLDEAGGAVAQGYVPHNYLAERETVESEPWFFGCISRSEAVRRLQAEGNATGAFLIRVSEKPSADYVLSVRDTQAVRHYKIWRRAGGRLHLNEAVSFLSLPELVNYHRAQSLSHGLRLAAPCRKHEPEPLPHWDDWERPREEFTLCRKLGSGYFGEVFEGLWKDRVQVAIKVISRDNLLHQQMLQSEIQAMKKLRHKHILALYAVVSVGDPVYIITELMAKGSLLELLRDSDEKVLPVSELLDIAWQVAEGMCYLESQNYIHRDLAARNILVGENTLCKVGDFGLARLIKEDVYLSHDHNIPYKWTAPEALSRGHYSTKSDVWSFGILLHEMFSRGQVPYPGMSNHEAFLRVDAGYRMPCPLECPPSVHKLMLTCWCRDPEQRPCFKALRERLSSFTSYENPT

[7] = target: Protein-tyrosine kinase 6 (Homo sapiens) (UniProt Q13882); conditions: at 1 µM
[8] = target: Tyrosine-protein kinase BTK (Homo sapiens) (UniProt Q06187); conditions: at 0.1 µM
[9] = target: Tyrosine-protein kinase BTK (Homo sapiens) (UniProt Q06187); conditions: at 1 µM
[10] = target: Tyrosine-protein kinase CSK (Homo sapiens) (UniProt P41240); conditions: at 0.1 µM
Tyrosine-protein kinase CSK (Homo sapiens), sequence (P41240 2-450 limits assumed): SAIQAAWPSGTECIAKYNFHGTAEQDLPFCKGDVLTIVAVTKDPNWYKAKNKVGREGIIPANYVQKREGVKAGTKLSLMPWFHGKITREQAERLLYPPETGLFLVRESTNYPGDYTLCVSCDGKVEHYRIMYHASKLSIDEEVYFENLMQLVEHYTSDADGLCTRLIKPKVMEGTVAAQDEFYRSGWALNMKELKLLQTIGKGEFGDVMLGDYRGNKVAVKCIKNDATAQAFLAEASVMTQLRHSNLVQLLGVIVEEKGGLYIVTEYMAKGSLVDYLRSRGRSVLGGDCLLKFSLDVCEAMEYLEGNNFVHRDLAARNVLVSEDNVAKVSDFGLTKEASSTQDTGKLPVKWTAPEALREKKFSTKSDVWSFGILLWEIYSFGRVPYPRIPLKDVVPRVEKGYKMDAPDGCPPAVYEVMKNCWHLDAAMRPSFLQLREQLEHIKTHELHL

[11] = target: Tyrosine-protein kinase CSK (Homo sapiens) (UniProt P41240); conditions: at 1 µM
[12] = target: T2, Discoidin domain-containing receptor 2 (Homo sapiens) (UniProt Q16832); conditions: at 0.1 µM
T2 sequence (whole entry): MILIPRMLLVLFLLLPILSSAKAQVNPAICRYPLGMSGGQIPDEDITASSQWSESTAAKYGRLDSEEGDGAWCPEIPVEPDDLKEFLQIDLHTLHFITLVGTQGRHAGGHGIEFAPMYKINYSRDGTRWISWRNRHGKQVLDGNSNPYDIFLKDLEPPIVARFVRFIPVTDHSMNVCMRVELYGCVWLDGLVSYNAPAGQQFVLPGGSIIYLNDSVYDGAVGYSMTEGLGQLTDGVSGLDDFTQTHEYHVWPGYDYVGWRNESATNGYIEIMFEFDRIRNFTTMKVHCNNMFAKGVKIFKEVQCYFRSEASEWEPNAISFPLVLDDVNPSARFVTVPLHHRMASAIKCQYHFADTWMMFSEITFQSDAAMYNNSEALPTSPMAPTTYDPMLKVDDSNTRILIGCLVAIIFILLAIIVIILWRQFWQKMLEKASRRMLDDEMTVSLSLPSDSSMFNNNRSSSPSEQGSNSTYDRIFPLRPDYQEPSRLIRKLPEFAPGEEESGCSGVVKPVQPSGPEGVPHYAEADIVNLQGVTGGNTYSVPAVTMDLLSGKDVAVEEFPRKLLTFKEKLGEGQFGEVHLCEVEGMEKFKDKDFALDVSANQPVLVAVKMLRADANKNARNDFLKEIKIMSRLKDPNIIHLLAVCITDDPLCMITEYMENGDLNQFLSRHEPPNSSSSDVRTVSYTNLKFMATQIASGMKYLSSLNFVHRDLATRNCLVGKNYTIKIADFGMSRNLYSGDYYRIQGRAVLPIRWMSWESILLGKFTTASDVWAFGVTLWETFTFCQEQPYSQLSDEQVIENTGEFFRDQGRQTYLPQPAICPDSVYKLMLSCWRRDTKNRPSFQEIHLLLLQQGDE

[13] = target: T2, Discoidin domain-containing receptor 2 (Homo sapiens); conditions: at 1 µM
[14] = target: Epidermal growth factor receptor (Homo sapiens) (UniProt P00533); conditions: at 0.1 µM
[15] = target: Epidermal growth factor receptor (Homo sapiens) (UniProt P00533); conditions: at 1 µM
[16] = tested on: Epidermal growth factor receptor (Homo sapiens), P00533 [L858R]; conditions: at 0.1 µM
Epidermal growth factor receptor (Homo sapiens), P00533 [L858R], sequence (P00533 whole entry L858R): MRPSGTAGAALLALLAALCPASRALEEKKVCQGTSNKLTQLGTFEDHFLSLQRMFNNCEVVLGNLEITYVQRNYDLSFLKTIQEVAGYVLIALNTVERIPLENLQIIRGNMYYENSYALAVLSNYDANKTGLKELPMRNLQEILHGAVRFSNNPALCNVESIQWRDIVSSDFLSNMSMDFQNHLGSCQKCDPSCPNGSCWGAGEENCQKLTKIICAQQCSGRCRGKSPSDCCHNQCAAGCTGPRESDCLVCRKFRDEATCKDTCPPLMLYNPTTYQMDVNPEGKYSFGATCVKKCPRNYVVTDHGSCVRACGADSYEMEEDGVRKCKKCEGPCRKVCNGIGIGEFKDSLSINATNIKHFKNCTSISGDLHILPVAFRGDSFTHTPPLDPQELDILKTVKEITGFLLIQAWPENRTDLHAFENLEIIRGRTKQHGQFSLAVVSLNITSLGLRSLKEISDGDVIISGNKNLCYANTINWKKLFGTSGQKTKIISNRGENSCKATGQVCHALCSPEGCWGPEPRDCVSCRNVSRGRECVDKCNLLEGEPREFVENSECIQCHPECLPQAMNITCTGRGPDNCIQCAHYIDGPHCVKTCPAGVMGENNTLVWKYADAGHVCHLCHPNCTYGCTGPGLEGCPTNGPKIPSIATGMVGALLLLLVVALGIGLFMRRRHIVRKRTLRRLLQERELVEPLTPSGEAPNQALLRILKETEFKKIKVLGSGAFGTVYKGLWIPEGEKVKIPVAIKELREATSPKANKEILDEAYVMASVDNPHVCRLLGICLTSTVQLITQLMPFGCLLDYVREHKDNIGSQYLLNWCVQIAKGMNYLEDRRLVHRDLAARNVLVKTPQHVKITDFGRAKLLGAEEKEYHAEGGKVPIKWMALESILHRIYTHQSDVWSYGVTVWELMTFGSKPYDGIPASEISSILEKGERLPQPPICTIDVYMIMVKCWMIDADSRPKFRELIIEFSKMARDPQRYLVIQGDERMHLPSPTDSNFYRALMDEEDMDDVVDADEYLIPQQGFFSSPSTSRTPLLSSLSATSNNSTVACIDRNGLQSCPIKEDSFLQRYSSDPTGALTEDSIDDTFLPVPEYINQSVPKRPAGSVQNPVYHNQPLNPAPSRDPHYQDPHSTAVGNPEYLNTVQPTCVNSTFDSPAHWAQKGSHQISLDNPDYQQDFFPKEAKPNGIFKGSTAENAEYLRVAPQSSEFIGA

[17] = tested on: Epidermal growth factor receptor (Homo sapiens), P00533 [L858R]; conditions: at 1 µM
[18] = tested on: Epidermal growth factor receptor (Homo sapiens), P00533 [L861Q]; conditions: at 0.1 µM
Epidermal growth factor receptor (Homo sapiens), P00533 [L861Q], sequence (P00533 whole entry L861Q): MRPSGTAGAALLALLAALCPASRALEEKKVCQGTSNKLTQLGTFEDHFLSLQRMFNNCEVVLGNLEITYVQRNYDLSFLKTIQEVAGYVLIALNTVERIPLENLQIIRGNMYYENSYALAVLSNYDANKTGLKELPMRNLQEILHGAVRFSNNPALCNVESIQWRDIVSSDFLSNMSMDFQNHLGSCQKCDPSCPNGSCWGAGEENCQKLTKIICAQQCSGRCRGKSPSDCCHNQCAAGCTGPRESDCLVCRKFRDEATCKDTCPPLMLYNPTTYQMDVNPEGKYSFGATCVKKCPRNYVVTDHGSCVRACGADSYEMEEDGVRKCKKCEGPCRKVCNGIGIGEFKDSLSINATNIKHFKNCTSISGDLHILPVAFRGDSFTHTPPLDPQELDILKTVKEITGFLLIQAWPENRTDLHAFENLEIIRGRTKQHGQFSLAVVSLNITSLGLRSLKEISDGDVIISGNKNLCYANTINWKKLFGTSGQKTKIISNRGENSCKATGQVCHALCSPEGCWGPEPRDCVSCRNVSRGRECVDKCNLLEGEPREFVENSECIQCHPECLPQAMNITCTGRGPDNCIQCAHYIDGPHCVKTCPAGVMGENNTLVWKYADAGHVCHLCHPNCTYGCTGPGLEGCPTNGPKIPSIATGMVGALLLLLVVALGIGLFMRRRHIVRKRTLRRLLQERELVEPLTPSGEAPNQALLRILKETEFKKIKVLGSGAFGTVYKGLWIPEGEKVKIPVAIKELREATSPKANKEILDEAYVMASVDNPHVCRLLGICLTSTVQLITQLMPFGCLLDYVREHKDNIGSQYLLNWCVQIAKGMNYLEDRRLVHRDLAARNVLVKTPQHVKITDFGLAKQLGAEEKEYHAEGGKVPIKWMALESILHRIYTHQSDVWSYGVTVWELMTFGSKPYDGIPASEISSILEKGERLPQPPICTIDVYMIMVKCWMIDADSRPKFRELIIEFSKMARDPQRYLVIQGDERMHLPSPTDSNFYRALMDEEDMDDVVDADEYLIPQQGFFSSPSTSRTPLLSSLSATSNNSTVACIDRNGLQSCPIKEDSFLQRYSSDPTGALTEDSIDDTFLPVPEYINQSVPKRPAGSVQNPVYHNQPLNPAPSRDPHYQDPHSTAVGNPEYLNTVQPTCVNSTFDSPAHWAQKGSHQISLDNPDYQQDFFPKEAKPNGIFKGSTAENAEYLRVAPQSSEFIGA

[19] = tested on: Epidermal growth factor receptor (Homo sapiens), P00533 [L861Q]; conditions: at 1 µM
[20] = tested on: Epidermal growth factor receptor (Homo sapiens), P00533 [T790M]; conditions: at 0.1 µM
Epidermal growth factor receptor (Homo sapiens), P00533 [T790M], sequence (P00533 whole entry T790M): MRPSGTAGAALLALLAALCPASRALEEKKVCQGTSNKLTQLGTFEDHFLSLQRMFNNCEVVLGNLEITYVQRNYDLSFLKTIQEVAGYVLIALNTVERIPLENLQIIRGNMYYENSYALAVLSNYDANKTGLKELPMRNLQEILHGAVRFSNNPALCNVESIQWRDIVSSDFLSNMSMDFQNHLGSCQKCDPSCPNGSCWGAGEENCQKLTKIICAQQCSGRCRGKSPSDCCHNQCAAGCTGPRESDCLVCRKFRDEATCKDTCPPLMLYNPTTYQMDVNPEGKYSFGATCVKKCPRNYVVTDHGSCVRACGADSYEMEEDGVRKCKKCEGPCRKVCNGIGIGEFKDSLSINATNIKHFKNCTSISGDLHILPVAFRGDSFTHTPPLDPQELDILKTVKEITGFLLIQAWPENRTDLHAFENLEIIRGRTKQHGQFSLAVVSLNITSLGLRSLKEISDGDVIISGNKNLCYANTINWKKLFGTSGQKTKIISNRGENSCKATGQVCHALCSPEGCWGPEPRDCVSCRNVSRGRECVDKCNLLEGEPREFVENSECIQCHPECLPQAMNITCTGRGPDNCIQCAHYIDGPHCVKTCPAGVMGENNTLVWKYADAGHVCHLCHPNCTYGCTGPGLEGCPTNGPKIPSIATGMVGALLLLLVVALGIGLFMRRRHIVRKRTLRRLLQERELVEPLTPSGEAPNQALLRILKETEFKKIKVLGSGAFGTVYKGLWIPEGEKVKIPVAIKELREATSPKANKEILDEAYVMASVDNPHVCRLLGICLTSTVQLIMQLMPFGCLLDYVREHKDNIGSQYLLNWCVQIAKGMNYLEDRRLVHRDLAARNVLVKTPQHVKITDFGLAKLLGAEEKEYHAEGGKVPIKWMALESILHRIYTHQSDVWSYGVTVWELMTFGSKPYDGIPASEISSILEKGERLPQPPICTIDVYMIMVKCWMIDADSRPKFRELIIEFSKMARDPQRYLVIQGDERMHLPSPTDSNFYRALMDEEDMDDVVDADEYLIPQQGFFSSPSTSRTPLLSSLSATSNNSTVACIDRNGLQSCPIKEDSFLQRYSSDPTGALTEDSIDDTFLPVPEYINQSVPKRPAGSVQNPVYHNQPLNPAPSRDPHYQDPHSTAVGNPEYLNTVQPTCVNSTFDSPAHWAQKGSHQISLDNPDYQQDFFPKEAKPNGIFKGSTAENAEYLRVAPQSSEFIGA

Tyrosine-protein kinase Blk (Homo sapiens), sequence (P51451 2-505 limits assumed): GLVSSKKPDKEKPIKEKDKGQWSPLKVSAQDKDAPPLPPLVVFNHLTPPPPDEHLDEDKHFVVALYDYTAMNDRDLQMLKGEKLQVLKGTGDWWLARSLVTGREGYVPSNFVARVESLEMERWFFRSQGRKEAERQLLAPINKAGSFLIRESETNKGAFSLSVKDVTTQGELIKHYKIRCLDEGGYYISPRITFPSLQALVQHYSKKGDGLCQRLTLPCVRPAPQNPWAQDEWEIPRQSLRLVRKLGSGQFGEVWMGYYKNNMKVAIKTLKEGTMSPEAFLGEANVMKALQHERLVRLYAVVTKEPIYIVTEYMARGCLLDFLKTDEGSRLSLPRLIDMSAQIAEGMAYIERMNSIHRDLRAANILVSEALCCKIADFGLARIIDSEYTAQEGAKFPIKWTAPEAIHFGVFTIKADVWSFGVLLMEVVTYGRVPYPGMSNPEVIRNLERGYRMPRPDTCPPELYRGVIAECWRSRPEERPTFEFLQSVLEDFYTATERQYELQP

Row | Structure (SMILES) | inhibition [1] | inhibition [2] | inhibition [3] | inhibition [4] | inhibition [5] | inhibition [6] | inhibition [7] | inhibition [8] | inhibition [9] | inhibition [10] | inhibition [11] | inhibition [12] | inhibition [13] | inhibition [14] | inhibition [15] | inhibition [16] | inhibition [17] | inhibition [18] | inhibition [19] | inhibition [20]
1 | N#Cc1ccc2c(-c3ccnc(NC4CC4)n3)c(-c3ccc(F)cc3)nn2c1 | -4.53% | -1.08% | -3.55% | 1.17% | 2.56% | -1.17% | 2.88% | -0.25% | -2.34% | 1.65% | 3.45% | 4.32% | 15.8% | 1.52% | 13.8% | 5.89% | 41.3% | 1.64% | 12.9% | -0.38%
2 | COc1ccc(-c2nn3ncccc3c2-c2ccnc(Nc3ccc(F)c(F)c3)n2)cc1 | -3.4% | 3.7% | 7.65% | 6.68% | 6.9% | 9.68% | 46.2% | 0.77% | 0.68% | 4.89% | 8.37% | 4.41% | 34.7% | 1.6% | 9.46% | 3.72% | 21.4% | 3.55% | 10.2% | 3.23%
3 | CCCNc1cccc(-n2ncc3c(N/N=C/c4ccncc4)ncnc32)c1 | 13.2% | 14.2% | 62.9% | 1.67% | 13.4% | 8.53% | 51% | 1.43% | 4.2% | 2.59% | 12.1% | 1.93% | 7.68% | 3.46% | 33.5% | 14% | 71.8% | 2.74% | 31.4% | -0.43%
4 | Fc1ccc(Nc2nccc(-c3c(-c4ccc(C(F)(F)F)cc4)nn4ncccc34)n2)cc1F | -7.82% | 2.43% | 2.03% | 0.77% | 5.09% | 3.39% | 0.92% | 1.62% | 0.94% | 1.84% | 0.02% | 0.84% | 1.01% | -6.64% | 2.88% | 4.49% | 2.96% | 2.39% | -0.05% | 2.44%
5 | c1cnn2ncc(-c3ccnc(NCCCN4CCOCC4)n3)c2c1 | -4.37% | 1.7% | 2.58% | -0.07% | 2.01% | 2.34% | 3.25% | -1.19% | -2.44% | 5.75% | 1.9% | 2.03% | 1.44% | -0.42% | 0.23% | 3.41% | 1.28% | 1.28% | 0.79% | 0.73%
6 | CS(=O)(=O)Nc1ccc(-c2cc(-c3ccccc3)cc(C(N)=O)c2N)cc1 | -0.04% | 0% | 4.17% | 1.21% | 0.72% | 0.76% | 3.55% | -2.25% | -2.03% | 1.18% | 1.29% | -0.17% | 1.14% | 11.5% | 17.2% | 1.51% | 1.89% | 0.77% | 5.17% | -0.83%
7 | Cc1cc(O)cc(C)c1/C=C/c1cncc(C(N)=O)c1 | -0.54% | 3.77% | 23% | 5.58% | 37.5% | 22.2% | 72.8% | -0.17% | 2.64% | 4.27% | 25.5% | 2.69% | 9.65% | 6.97% | 11.2% | 3.98% | 18.9% | 3.84% | 5.76% | 1.27%
8 | O=C(O[C@H]1CN[C@H](C#Cc2cc3ncnc(Nc4ccc(OCc5cccc(F)c5)c(Cl)c4)c3s2)C1)N1CCOCC1 | -9.27% | 3.99% | 1.91% | -1.21% | 3.25% | 5.25% | 9.3% | 0.42% | -0.33% | 7.67% | 7.44% | 1% | 2.47% | 77.1% | 77.1% | 40.9% | 87% | 42.8% | 75.2% | 5.1%
9 | CS(=O)(=O)Nc1ccc(-c2ccc3c(NC(=O)C4CC4)n[nH]c3c2)cc1 | 0.24% | 2.19% | 9.5% | -5.43% | 4.64% | 1.77% | 2.53% | 1% | 1.7% | 3.59% | 0.41% | 1.42% | 0.51% | -0.2% | 2.27% | 2.52% | -0.4% | 2.28% | -2.37% | 2.21%
10 | O=C1Nc2ccccc2/C1=C1\CCc2cc(O)ccc21 | 1.9% | 4.37% | 22% | 0.61% | 7.52% | 5% | 4.05% | -0.87% | 0.47% | 5.49% | 4.47% | 2.06% | 3.76% | 0.24% | 1.05% | 1.94% | 2.87% | 2.16% | -0.57% | 1.76%
11 | COc1ccccc1-c1cc(/C=C2\C(=O)Nc3ncc(Br)cc32)cc(Br)c1O | -1.51% | 2.49% | 10.7% | 0.75% | 6.48% | 5.88% | 3.92% | 1.5% | 2.07% | 3.21% | 3.65% | 2.75% | 10.6% | -0.76% | 2.08% | -0.74% | 0.61% | 2.99% | 4.29% | 1.88%
12 | Nc1nonc1-c1nc2cnccc2n1C1CC1 | 0.16% and -1.32% | 2.66% and -2.38% | 4.59% and -2.3% | 6.52% and -2.61% | 4.75% and 2.31% | 5.31% and 2.92% | 3.69% and 2.66% | 1.67% and -4.68% | 1.98% and -4.91% | 3.81% and 3.48% | 2.08% and 1.45% | 1.46% and 1.25% | 2.24% and 0.96% | 1.3% and -3.46% | 4.4% and -3.77% | 1.41% and 2.54% | 0.67% and 3.32% | 4% and 2.76% | -0.36% and -1.27% | 1.58% and 0.88%
13 | CN1CCN(Cc2ccc(-c3cc4ncnc(Nc5ccc(OCc6cccc(F)c6)c(Cl)c5)c4s3)o2)CC1 | -0.55% and -6.25% | 2.97% and 3.59% | 13.3% and 15.7% | 1.68% and 6.37% | 5.03% and 3.73% | 6.28% and 7.91% | 29.5% and 33.2% | -0.21% and -0.71% | 2.04% and 2.62% | 2.47% and 5.63% | 12.6% and 17.7% | 1.16% and 0.39% | 1.23% and -0.86% |  |  |  |  |  |  | 
14 | Nc1ncnc2occ(-c3ccc(NC(=O)Nc4cc(C(F)(F)F)ccc4F)cc3)c12 | 37.3% and 23.5% | 4.09% and 1.25% | 39% and 23.5% | 17.8% and 9.86% | 69.5% and 57.2% | 3.76% and -0.33% | 4.26% and 3.06% | 0.97% and 0.09% | 5.11% and 1.18% | 6.39% and 0.36% | 41% and 18.6% | 46.1% and 33.6% | 80% and 79.7% | 1.05% and 12.5% | 5.41% and 15.6% | 2.23% and 3.14% | 1.42% and 3.22% | 3.11% and 1.25% | 1.69% and 1.44% | 1.74% and 0.3%
